# Measles CPE = protection of cells from measles virus; Measles virus-infected cells, CPE protection, absorbance; protection (pct of control), % at 4 µM; 140,000 compounds, 1.5% hits; AID 841; in the data active means protection mostly above about 24%, no sharp cut-off; inactive means mostly below about 26%
# CYP2C9 activ = increases human cytochrome P450 2C9 activity; P11712; recombinant CYP2C9, luciferin-H conversion, luminescence; active compounds read high; factor 1 = untreated enzyme, 0 = blocked; activation factor at 5 µM; 96,000 compounds, 1.4% hits; AID 1024;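 active means activation factor of 2 or more for CYP2C9 at a 5 µM dose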;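 further: 0 = sulfaphenazole-blocked wells and 1 = vehicle-only wells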
# CYP2C9 inhib = human CYP2C9 inhibition; P11712; CYP2C9 Supersomes, luciferin-H conversion, luminescence; inhibition, % at 5 µM; 96,000 compounds, 20% hits; AID 777;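 active means blocking of liver enzyme CYP2C9 beyond about 50% at 5 µM, limit read from the data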
# CYP2C19 inhib = human CYP2C19 inhibition. 96,000 compounds, 21% hits. P33261. CYP2C19 Supersomes, luciferin-H EGE luminescence, 30 min. inhibition, % at 5 µM;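 active means CYP2C19 inhibition above a set limit at 5 µM in the primary screen, cut at about 50% in these data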;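 further: plate controls were negative control wells for no effect and 2.5 mM tranylcypromine positive control for full effect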
# Target sequence (P33261 whole entry, looked up): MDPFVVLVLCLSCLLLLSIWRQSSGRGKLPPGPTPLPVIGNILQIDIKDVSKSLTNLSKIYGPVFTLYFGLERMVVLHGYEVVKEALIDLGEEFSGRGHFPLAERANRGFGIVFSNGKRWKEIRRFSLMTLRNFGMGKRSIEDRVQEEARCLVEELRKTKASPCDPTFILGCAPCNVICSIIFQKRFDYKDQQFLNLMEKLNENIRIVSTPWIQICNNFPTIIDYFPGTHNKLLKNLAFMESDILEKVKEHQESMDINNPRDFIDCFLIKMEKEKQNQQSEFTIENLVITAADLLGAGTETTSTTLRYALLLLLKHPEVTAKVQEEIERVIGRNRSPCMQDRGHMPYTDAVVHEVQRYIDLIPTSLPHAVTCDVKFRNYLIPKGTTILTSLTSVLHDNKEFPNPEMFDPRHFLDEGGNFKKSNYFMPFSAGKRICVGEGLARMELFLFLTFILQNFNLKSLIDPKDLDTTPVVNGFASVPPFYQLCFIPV
# CYP2C19 activ = activators of human cytochrome P450 2C19. P33261. 96,000 tested, under 10 active. activation factor at 5 µM. recombinant CYP2C19, luciferin-H EGE luminescence; active compounds read high; 0 = fully inhibited enzyme, 1 = untreated enzyme;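 active means activation factor of at least 2 at 5 µM in the primary screen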;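 further: 0 = wells with 2.5 mM tranylcypromine and 1 = vehicle-only wells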
# Numbers without * were called inactive; / = no result shown. The list is not random: actives were taken first. Their share in the collection is about 22%.
SMILES,Measles CPE,CYP2C9 activ,CYP2C9 inhib,CYP2C19 inhib,CYP2C19 activ
CCCCCCSC1=C(C#N)C(c2ccc(C)o2)CC(=O)N1 (stereo not drawn),1.4,0.5,47.0,19.0,0.8
Cc1cc(=O)oc2ccc(OCC(=O)N3CCC(C)CC3)cc12,9.7,0.9,14.9,54.7*,0.5
Cc1ccc(-c2csc(=S)n2CC(=O)OCC(=O)NCc2ccc(F)cc2)cc1,13.3,0.1,87.1*,79.5*,0.2
COc1ccccc1C(=O)Oc1ccc2c(c1)O/C(=C\c1ccncc1)C2=O,2.7,/,/,/,/
CN(C)/C=N/c1c(C#N)nnn1Cc1ccccc1,24.8,1.2,-20.9,66.8*,0.3
CNS(=O)(=O)c1cccc(C(=O)OCc2cc(=O)n3cc(Br)ccc3n2)c1,13.0,/,/,/,/
COCCn1cc(C(=O)N2CCC(C)CC2)c2c3ccccc3n(C)c2c1=O,3.9,1,3.5,-6.7,1.1
O=C1C(NS(=O)(=O)c2cccs2)=C(N2CCN(c3ccccc3)CC2)C(=O)c2ccccc21,4.2,0.4,63.2*,28.6,0.7
COc1ccccc1NC(=O)C1CCCN(S(=O)(=O)c2cnc[nH]2)C1 (stereo not drawn),14.6,0.4,61.4*,61.9*,0.4
Cc1ccc(-c2csc(NC(=O)c3ccc4c(=O)n5c(nc4c3)CCCCC5)n2)cc1,55.9*,/,/,/,/
Cc1nc(C#N)c(NCc2ccc3c(c2)OCO3)o1,8.3,0.6,39.3,92.4*,0.1
CCCn1cc(SCC(=O)Nc2nnc(C)s2)c2ccccc21,27.0,0.4,63.0*,29.4,0.7
O=C(OC1CCN(c2ncc(C(F)(F)F)cc2Cl)CC1)c1ccc(Cl)cc1,4.0,0.8,19.2,-3.6,1
Cc1ccc2c(c1)c1c(n2CC(O)Cn2c(C)nc3ccccc32)C(=O)CCC1 (stereo not drawn),24.1,0.1,86.1*,2.5,1
COc1cccc(-c2cc(C(=O)Nc3c(C)nn(Cc4ccccc4)c3C)no2)c1,8.4,0.5,53.6*,26.7,0.7
COc1ccc(CN(C2CCCC2)S(=O)(=O)c2ccc(-n3cnnn3)c(OC)c2)cc1OC,9.3,0.5,46.0,46.2,0.5
CCC(=O)N1CCN(c2c(Cl)cccc2[N+](=O)[O-])CC1,26.9,0.8,17.6,21.4,0.8
O=C(CCc1nc(-c2ccccc2F)no1)NC1CCCCCC1,16.2,0.7,27.7,26.9,0.7
CCOCCn1c(N2CCN(c3ccc(OC)cc3)CC2)nc2c1c(=O)[nH]c(=O)n2C,10.9,0.8,23.9,11.5,0.9
COc1ccc(OCC(=O)Nc2sc3c(c2C(=O)NCC2CCCO2)CCC3)cc1 (stereo not drawn),3.3,0,95.4*,70.1*,0.3
Cc1cccc(-c2nnc(SCC#N)n2-c2ccccc2)c1,6.2,0.6,35.6,51.4*,0.5
CCOC(=O)c1ccc(Nc2ccc([N+](=O)[O-])cn2)cc1,9.7,/,/,/,/
NC(=O)NC(c1ccccc1)c1cccc2ccccc12 (stereo not drawn),18.4,1,-1.2,71.7*,0.3
CCn1c(COc2ccc(=O)n(-c3ccccc3)n2)nnc1SCc1ccccc1,9.3,0.9,7.5,26.9,0.7
CC(c1ccco1)N(C(=O)C12CC3(C)CC(C)(CC(C)(C3)C1)C2)c1ccccn1 (stereo not drawn),24.9,1,1.4,12.3,0.9
SMILES,Measles CPE,CYP2C9 activ,CYP2C9 inhib,CYP2C19 inhib,CYP2C19 activ
O=C(CNC(=O)c1cccc(F)c1)OCC(=O)N1CCCc2ccccc21,7.7,/,/,/,/
O=[N+]([O-])c1cc(-c2nc(-c3ccncc3)no2)cc([N+](=O)[O-])c1,1.1,/,/,/,/
CCOC(=O)CCCNC(=O)COC(=O)c1ccc(O)cc1,13.9,2.6*,-164.0,-13.2,1.1
COc1ccc2nc(NC(=O)CSc3nc(C)cc(C)n3)sc2c1,33.2,0.2,84.2*,89.9*,0.1
CCOC(=O)C1=C(C)NC(=O)NC1c1ccc(OCC(=O)Nc2ccccc2)c(OC)c1 (stereo not drawn),7.5,0.1,91.1*,70.3*,0.3
CN(Cc1ccccc1)C(=O)Cn1c(=O)oc2cc(S(=O)(=O)NCc3ccccc3)ccc21,29.5,1,3.5,6.6,0.9
c1ccc2nc3c(cc2c1)CCCCCC3,0.2,0.6,43.7,66.0*,0.3
Cn1c(=O)[nH]c(=O)c2c1nc(Br)n2CC(O)c1ccccc1 (stereo not drawn),5.7,1,-1.4,10.1,0.9
O=C(Cn1nc(-c2ccccc2)c2ccccc2c1=O)Nc1cccnc1,17.3,0.3,72.0*,19.7,0.8
COc1cc(-c2nnc(SCC(=O)N(Cc3ccccc3)C(C)(C)C)o2)cc(OC)c1OC,5.4,0.8,15.8,85.4*,0.1
O=C(NCCN1C(=O)C2C3C=CC(C3)C2C1=O)NCc1ccccc1 (stereo not drawn),19.7,0.9,10.8,11.8,0.9
CCn1c(=O)c(C(=O)CN2CCN(S(=O)(=O)c3cc(C)ccc3C)CC2)c(N)n(Cc2ccccc2)c1=O,6.3,/,/,/,/
CN(C)CCSc1nnc2sc3ccccc3n12,7.7,1.3,-26.1,-6.8,1.1
CC(=O)c1cccc(NC(=S)NC(=O)c2ccccc2Cl)c1,5.4,/,/,/,/
N#CC(c1ccc(F)cc1)c1ccc(C(=O)c2ccccc2)cc1 (stereo not drawn),3.7,0.1,90.8*,75.8*,0.2
Cc1cccc2sc(NC(=O)CSc3nc4ccccc4o3)nc12,7.3,1,4.2,-1.2,1
O=C(NCc1cccs1)C1CCCN(S(=O)(=O)c2cccc3cccnc23)C1 (stereo not drawn),24.2,4.2*,-321.7,29.6,0.7
CCS(=O)(=O)NCC(c1ccco1)N1CCN(c2ccccc2)CC1 (stereo not drawn),2.9,/,/,/,/
CCCC(=O)N1CCN(c2ccc([N+](=O)[O-])c(NC(C)c3ccccc3)c2)CC1 (stereo not drawn),3.7,0.3,69.5*,63.4*,0.4
O=S(=O)(N1CCCCCC1)N1CCN(S(=O)(=O)N2CCOCC2)CC1,26.5,0.9,9.1,8.6,0.9
O=C(Nc1ccc2c(c1)OCO2)c1cccs1,11.6,0.7,25.9,42.7,0.6
CC(C(=O)NCc1cccs1)n1cccc1 (stereo not drawn),20.9,1,0.4,17.5,0.8
CCC(=O)Nc1cc(-c2nn(C)c(=O)c3ccccc23)ccc1N1CCOCC1,15.7,0.4,62.5*,34.1,0.7
CCOc1ccc2nc(NS(=O)(=O)Cc3ccccc3)sc2c1,5.9,0,96.2*,76.8*,0.2
CCC(C)NC(=O)/C(=C/c1ccco1)c1ccccc1 (stereo not drawn),7.8,0.9,7.4,14.4,0.9
Cc1cc(C(=O)NCCCn2ccnc2)sc1-c1ccccc1,34.1,0.1,89.0*,96.7*,0
CCC(=O)Nc1ccccc1Nc1cc(C#N)c(C#N)cc1[N+](=O)[O-],/,0.8,23.6,69.2*,0.3
